From ChEMBL document CHEMBL3988442, “University of Dundee, Small-Polar-MMV Screening Library” (2021)

What was measured:
Type in all cases: functional
Parameters in all cases: scale not given: direction of the effect not stated beside the values
Details in all cases: 30 µM
[1] = biological target: T1, Aspartate--tRNA(Asp/Asn) ligase (Mycobacterium tuberculosis (strain ATCC 25618 / H37Rv)) (UniProt P9WFW3); assay: Assay for Asp RNA synthetase-1 from Mycobacterium tuberculosis; also: in the data most compounds retested in dose-response had high values
T1 sequence (whole entry): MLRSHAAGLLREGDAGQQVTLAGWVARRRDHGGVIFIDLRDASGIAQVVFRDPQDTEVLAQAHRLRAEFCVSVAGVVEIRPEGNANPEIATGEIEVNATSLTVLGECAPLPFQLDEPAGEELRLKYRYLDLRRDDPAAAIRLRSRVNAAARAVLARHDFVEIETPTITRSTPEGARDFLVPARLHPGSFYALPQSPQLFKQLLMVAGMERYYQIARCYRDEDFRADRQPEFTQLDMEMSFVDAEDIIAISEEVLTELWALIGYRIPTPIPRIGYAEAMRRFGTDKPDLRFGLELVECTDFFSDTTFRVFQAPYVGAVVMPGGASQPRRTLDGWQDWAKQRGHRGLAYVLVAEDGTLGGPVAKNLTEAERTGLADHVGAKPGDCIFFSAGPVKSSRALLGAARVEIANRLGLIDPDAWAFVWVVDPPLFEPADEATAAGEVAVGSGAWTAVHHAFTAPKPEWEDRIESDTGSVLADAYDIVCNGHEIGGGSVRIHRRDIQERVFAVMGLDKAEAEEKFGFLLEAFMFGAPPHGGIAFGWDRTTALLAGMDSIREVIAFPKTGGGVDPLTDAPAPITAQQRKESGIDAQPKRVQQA

[2] = biological target: Shiga toxin 2 (Escherichia coli O157:H7) (UniProt P09385+P09386); assay: E. coli 0.157:H7 Shiga Toxin SOP - stx2 screening assay
[3] = biological target: AMP-activated protein kinase, AMPK (Homo sapiens) (UniProt P54646+O43741+P54619+Q9UGJ0+Q9Y478+Q13131+Q9UGI9); assay: AMP-dependent Kinase enzyme assay. An in vitro enzyme assay that detects ADP turnover that is directly proportional to AMPK activity. This uses naive AMPK that is activated during the assay with MK-8722

| Compound | Percent Effect [1] [%] | Percent Effect [2] [%] | Percent Effect [3] [%] |
| --- | --- | --- | --- |
| COc1ccc(OC)c(C(C)Nc2nc3c(C)nn(C)c3c(=O)n2C)c1 (stereo unspecified) | 4.76 | -69.5 |  |
| Cc1cc(CNC(=O)NC(C)c2ccncc2)no1 (stereo unspecified) | 7.94 | -40 |  |
| CC(C#N)CSc1ccccc1NCC(=O)NCc1ccccc1 (stereo unspecified) | -8.08 | 21.2 |  |
| CCc1nnc(Nc2cccc(C3CCN(CCO)CC3)n2)s1 | -4.6 | -9.69 |  |
| Cc1nonc1CC(=O)N1C[C@@H]2CC[C@H](C1)N(Cc1ccccc1)C2=O | 1.39 | 2.88 |  |
| Cc1cc2cc(C(=O)N3CC[C@H](O)[C@]4(CCCO4)C3)ccc2o1 | 1.13 | -10.1 |  |
| CC(=O)N(Cc1ncc(C)o1)C1CCN(CCCc2cnn(C)c2)C1 (stereo unspecified) | 6.13 | -33.8 |  |
| COCC(=O)N1CCC(c2nc3ccc(N4CCCC4)cn3n2)CC1 | -0.957 | -26.9 |  |
| O=C(NCCn1ccc(-c2ccncc2)n1)c1ccncc1 | 1.52 | -65.9 |  |
| O=C(c1ccno1)N1CCC2(CC1)C(=O)N(CC1CC1)c1ccccc12 | -0.569 | -1.25 |  |
| O=C(N[C@H]1COC[C@@H]1N1CCCC1)c1csc(Cc2ccccc2)n1 |  |  | 4.04 |
| Cc1nc(C2CCCN(C(=O)Cn3ccccc3=O)C2)no1 (stereo unspecified) | -1.54 | 25.3 |  |
| CCN1CCC(NC(=O)CN2CCCCC2Cn2cc(C)cn2)CC1 (stereo unspecified) | -0.102 | -21.7 |  |
| Cn1cc(C2=CCN(CCC(=O)NCc3ccc(Cl)cc3)CC2)cn1 |  |  | 6.44 |
| COc1ccc2ncn(Cc3ncc[nH]3)c(=O)c2c1 |  |  | -1.95 |
| CS(=O)(=O)NCc1nnc2n1CCN(Cc1cccs1)C2 | -4.17 | 3.79 |  |
| COC(=O)CN(C)C1CCc2ccccc21 (stereo unspecified) | -6.57 | 28.1 |  |
| COc1cccc(-c2noc(C3CCN(Cc4cn(C)nc4C)C3)n2)c1 (stereo unspecified) | -1.93 | -38.8 |  |
| Cn1ccnc1CNC1CCCN(Cc2noc(C3CC3)n2)C1 (stereo unspecified) | -0.413 | -13.4 |  |
| CN(Cc1ccc(F)cc1)C(=O)Cn1nc(-c2ccc(F)cc2)oc1=O | 5.72 | -25.7 |  |
| CC(=O)NCCNC(=O)CN1CCN(Cc2nccn2C)C(C)C1 (stereo unspecified) | 2.19 | 2.09 |  |
| CC(C)OCCN1CCN(C(=O)c2cccc(CC#N)c2)CC1 | 2.85 | -12.3 |  |
| CC(C)c1nn(C)c(N(C)C)c1CNCCC(=O)NC1CCCC1 | -3.2 | -5.9 |  |
| CS(=O)(=O)NCC1CCCN(C(=O)c2ccc(Cl)o2)C1 (stereo unspecified) | 1.23 | -7.98 |  |

| Compound | Percent Effect [1] [%] | Percent Effect [2] [%] | Percent Effect [3] [%] |
| --- | --- | --- | --- |
| Cc1ncsc1C(=O)N1CCCN(Cc2cscn2)CC1 | 1.47 | 16.9 |  |
| CCc1nc(C2CCCN(C(=O)c3ccc4[nH]nnc4c3)C2)no1 (stereo unspecified) | 2.74 | 14.5 |  |
| COc1cccc(CN(C)C(=O)CSc2ccc3c(c2)OCCO3)c1 | 0.12 | 7.23 |  |
| O=C(NCC1CCOC1)c1ccc(OCC(F)(F)F)nc1 (stereo unspecified) | -2.12 | -17.6 |  |
| CC(C)[C@@H]1CN(C(=O)C2(c3ccccc3)CCN(C)CC2)C[C@H]1C(=O)O |  |  | 3.48 |
| CC1CN(C)CCN1C(=O)Cc1cc(Cl)c2c(c1)OCCO2 (stereo unspecified) |  |  | 1.93 |
| Cc1cc(C(=O)N2C[C@@H](C(=O)O)[C@H](c3ccccc3C)C2)c(C)o1 | 6.11 | -22 |  |
| CC(C)[C@@H]1CN(C(=O)C2(c3ccccc3)CCN(C)CC2)C[C@H]1N(C)C |  |  | -5.45 |
| CCN1CCN(C(=O)CCc2c(C)noc2Cl)CC1 | 0.983 | 28.8 |  |
| Cc1cc(OCC(=O)N2CCCC(c3noc(C)n3)C2)no1 (stereo unspecified) | -1.75 | -41.1 |  |
| CCCS(=O)(=O)c1ncc(CN2CCC(CO)CC2)n1CC1CCCO1 (stereo unspecified) | -5.1 | -15.9 |  |
| CC(C)(C)OC(=O)N1CCCC[C@H]1C(=O)NCc1nccs1 | -1.06 | -16.6 |  |
| CC(C)Cc1noc(CN(C)C(=O)C2COc3ccccc3C2)n1 (stereo unspecified) | -1.81 | -46.4 |  |
| CCCc1nc(C)cc(N2CCC3(CCC(=O)N(CC4CC4)C3)CC2)n1 | 3.82 | -18.5 |  |
| Cc1nnc2n1CCN(CCS(=O)(=O)c1ccccc1)C2 | -4.37 | -6.96 |  |
| CCOCC1CN(S(C)(=O)=O)Cc2cnn(CC3CCOCC3)c21 (stereo unspecified) | 5.17 | -7.39 |  |
| O=C(NCCc1c[nH]cn1)c1ccccc1C1CCNC1 (stereo unspecified) |  |  | -4.12 |
| Cc1ccc2c(CC(=O)N(C)CCN(C)C)c(C)[nH]c2c1C |  |  | -8.21 |
| O=C(CC1CCCC1)N1C[C@@H]2CCN(c3cccnc3)C[C@@H]2C1 | 2 | -5.1 |  |
| Cn1ccnc1CN1CCCC1c1noc(C2CC2)n1 (stereo unspecified) | -0.426 | -7.56 |  |
| Cc1cc(Cl)ccc1C(=O)C1CCCN(Cc2cnc(N(C)C)s2)C1 (stereo unspecified) |  |  | 3.99 |
| Cc1nc(C2CCCN2C(=O)c2ccccc2)ncc1C(N)=O (stereo unspecified) | -3.02 | -6.25 |  |
| Cc1nc(CN(C)C2CCN(Cc3ccc4ccccc4n3)C2)no1 (stereo unspecified) | 3.73 | -68.9 |  |
| CCc1ccc(OCC(=O)N2CCN(CC)CC2)cc1 |  |  | -0.678 |
